In the library only some 3.4% were active in any assay of this set; here they are far more common.
GCN5L2 inh = blocks human GCN5L2 histone acetyltransferase. Potency, µM (titrated, usually from 58.9 µM), for inactives: top-dose activity change, negative = inhibition, most hits filed as inhibitors. Q92830. GCN5L2 HAT assay, ThioGlo1 CoA-SH fluorescence. 390,000 compounds, 0.21% hits; also: % is scaled to controls: 0 for no effect and ±100 for the full control effect
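Titration-based screen in which CoA formation is detected via maleimide probe ThioGlo1 (50uM) turning fluorescent on thiol reaction; substrates H3(1-25) 75uM and acetyl-CoA 70uM, GCN5L2 20nM, 20 min incubation at room temperature.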
VDR inh = vitamin D3 receptor (human) inhibition; 400,000 compounds, 0.93% hits; VDR-SRC2-3 peptide fluorescence polarization, 2 h; AID 504847; Potency, µM, for inactives: max response, negative = inhibition, most hits filed as inhibitors; also: % is scaled to controls: 0 for no effect and ±100 for the full control effect
Target sequence (P11473 whole entry, looked up): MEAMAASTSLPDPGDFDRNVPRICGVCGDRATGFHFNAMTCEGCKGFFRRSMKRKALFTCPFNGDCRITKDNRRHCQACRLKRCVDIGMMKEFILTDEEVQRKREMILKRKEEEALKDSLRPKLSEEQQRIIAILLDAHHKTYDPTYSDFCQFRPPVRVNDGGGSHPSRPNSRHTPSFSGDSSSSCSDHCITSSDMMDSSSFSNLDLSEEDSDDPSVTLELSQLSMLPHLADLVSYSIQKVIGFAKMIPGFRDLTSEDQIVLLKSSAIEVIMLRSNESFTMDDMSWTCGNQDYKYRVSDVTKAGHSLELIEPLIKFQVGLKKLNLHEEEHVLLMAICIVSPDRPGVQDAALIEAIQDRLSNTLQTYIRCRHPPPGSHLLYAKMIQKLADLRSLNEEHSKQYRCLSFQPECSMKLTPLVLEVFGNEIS
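Signal is fluorescence polarization, reporting how far test compounds block the interaction of VDR with the SRC2-3 coregulator peptide after a 2 h room-temperature incubation.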
Mito fusion yeast = inhibitors of mitochondrial division or activators of mitochondrial fusion; Potency, µM (titrated, usually from 46.1 µM), inactives show at the top dose growth rescue (activation), usual class: activators; 320,000 compounds, 0.23% hits; S. cerevisiae fusion-defective mutant growth rescue, CellTiterGlo 48 h; AID 485298; also: % of control where 0% means no effect; nearly all actives have a fitted effect of over 45% in size
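S. cerevisiae fusion-defective temperature-sensitive mutants (e.g. fzo1-1, mgm1-5) grown 48 h at 37C in YPEG (ethanol/glycerol non-fermentable) medium with 23 nl compound per well; growth rescue read as CellTiterGlo luminescence.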
PKM2 activator = activators of human pyruvate kinase M2 | P14618 | purified PKM2, Kinase-Glo ATP luminescence, activation; response scale: 0% is enzyme alone, no compound | Potency, µM (highest dose often 57.5 µM), for inactives: top-dose activation, actives largely listed as activators | 260,000 compounds, 0.34% hits; also: % is scaled to controls: 0 for no effect and ±100 for the full control effect; nearly all actives have a fitted effect of over 55% in size
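Purified hPK-M2 (>95% pure) converted ADP (0.1 mM final) to ATP with 0.5 mM PEP in 50 mM imidazole pH7.2, KCl, MgCl2, Tween 20, BSA; 1 h at room temperature. ATP detected by Kinase-Glo luminescence.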
PLK1 PBD inh = PLK1 (human) polo-box domain binding inhibition; AID 720504; Potency, µM, for inactives: max response, negative = inhibition, hits mostly inhibitors; 360,000 compounds, 2.8% hits; Plk1 PBD binding of FITC phosphopeptide, fluorescence polarization; P53350; also: series mostly up to about 57 µM; % is scaled to controls: 0 for no effect and ±100 for the full control effect; nearly all actives have a fitted effect of over 65% in size
GLS inh = blocks human kidney-isoform glutaminase activity | GLS enzymatic activity, qHTS titration | Potency, µM (series often up to 45.5 µM), inactives show at the top dose activity change, negative = inhibition, most hits filed as inhibitors | 410,000 compounds, 0.21% hits; also: % is scaled to controls: 0 for no effect and ±100 for the full control effect
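Read-out is an Amplex red fluorescence increase coupled through glutamate oxidase and HRP, measured before and after 30 min room-temperature incubation. hKGA is in 45 mM KH2PO4 (pH 8.2) with 0.02% Tween-20; glutamine added as 1mM solution.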
* hit, by the source's call; ? = inconclusive; nt = not tested or not shown; [ ] = remark or other dose. Calls follow the shape of the dose curve; as a rule, active = well fitted curve in the direction sought with a large enough effect; inconclusive = small, poorly fitted or top-dose-only effect, or another doubt; inactive = no such curve, though single readings can be large; an effect the other way counts as inactive or inconclusive. Potency is read from the fitted curve at half-maximal effect.

SMILES	GCN5L2 inh	VDR inh	Mito fusion yeast	PKM2 activator	PLK1 PBD inh	GLS inh
CN(C)CCC(=O)c1cccc(Br)c1	-9.3%	?	-1.8%	-1.1%	9.47µM*	3.1%
O=C(O)Cn1c(-c2ccccc2)nc2ccccc21	-3.4%	-6.0%	0.9%	3.9%	26.7µM*	-0.9%
CC(NC(=O)/C(C#N)=C/c1ccc(Cl)c([N+](=O)[O-])c1)c1ccccc1 (stereo not given)	-8.7%	?	-3.4%	?	11.9µM*	-3.3%
CCOC(=O)N=S(N)(=O)c1ccccc1 (stereo not given)	nt	10.4%	-1.2%	0.7%	-4.8%	-0.8%
Cc1cc(/C=c2\sc3nc4ccccc4n3c2=O)c(C)n1-c1ccc(C(=O)O)cc1	-2.4%	-2.8%	1.3%	-1.6%	21.2µM*	-4.3%
COc1ccc(S(=O)(=O)c2c(Nc3cccc(C)c3C)sc(C(=O)c3ccccc3)c2N)cc1	-3.0%	5.7%	nt	nt	nt	-2.2%
Cc1cccc(NC(=O)C2CCCN(c3ncnc4c3nc3n4CCCCC3)C2)n1 (stereo not given)	?	-10.8%	0.5%	1.1%	-6.5%	-1.3%
CN(C)C(=O)CCN1CCOCC1	-3.0%	6.2%	-0.2%	-3.5%	23.8µM*	8.4%
N#Cc1ccc(N2CCOCC2)c([N+](=O)[O-])c1	-3.9%	?	-1.0%	2.1%	15µM*	-3.4%
OCCN1CCN(C(=S)c2ccc(Cl)cc2)CC1	-3.4%	?	-8.4%	0.1%	6.7µM*	6.9%
Cc1ccccc1C(=O)N1CCC(C(=O)Nc2cc(C(F)(F)F)ccc2N2CCCC2)CC1	2.8%	-13.2%	-1.7%	nt	-6.2%	26.1%
Nc1nc(-c2ccc(NC(=O)c3ccco3)cc2)cs1	-7.4%	15.6%	-8.8%	nt	-19.5%	3.8%
O=C(Nc1ccc(C2CC2(Cl)Cl)cc1)c1ccccc1Br (stereo not given)	-13.6%	-11.3%	14.1µM*	-7.2%	-5.0%	5.3%
CCc1nn2c(-c3ccccc3OC)ccnc2c1-c1ccccc1	-12.0%	15.2%	nt	nt	nt	0.7%
COC(=O)C1=C(C(=O)OC)[C@@H]2N(Cc3ccccc3)c3ccccc3[C@@]23C[C@@H](C(=O)OC)N(S(=O)(=O)c2ccc(OC)cc2)C3=N1	nt	nt	nt	-1.8%[11.5 µM]	nt	nt
COC(=O)C1(C(=O)OC)CC2=CCC3C(=O)N(c4ccccc4)C(=O)C3C2Cc2ccccc2[C@@H]1C[N+](=O)[O-] (stereo not given in full)	nt	6.5%	nt	nt	nt	nt
c1ccc(Oc2c3ccccc3nc3ccccc23)cc1	?	44.7µM*	9.0%	-2.4%	-6.3%	0.7%
CCCN(CC(=O)Nc1ccccc1OC)Cc1c(O)ccc2ccccc12	-9.2%	?	7.0%	10.0%	9.47µM*	-23.9%
C#CCOc1c(/C=C\c2nc(O)c([N+](=O)[O-])c(=O)[nH]2)cc(Br)cc1OC	-2.4%	22.4µM*	-0.8%	0.3%	-10.9%	16.1%
Cc1onc(-c2c(F)cccc2Cl)c1C(=O)N1CCCC1	-5.8%	4.0%	2.4%	nt	-5.6%	1.1%
CC(=O)c1ccc(S(=O)(=O)Nc2cccc(-n3cnnn3)c2)cc1	?	-3.8%	13.2%	nt	?	-16.9%
COc1ccccc1-c1nn2c(C3COc4ccccc4O3)nnc2s1 (stereo not given)	2.1%	70.8µM*	27.0%	6.6%	11.9µM*	nt
Cc1ccc(C(=O)Nc2cc(S(=O)(=O)N3CCOCC3)ccc2N2CCCC2)cc1	0.5%	0.3%	0.0%	nt	0.6%	11.1%
O=C(NCCN1CCN(c2ccccc2)CC1)c1ccccc1F	-2.4%	-21.1%	-7.7%	nt	23.8µM*	71.0%
Cc1ccc(CNC(=O)Cn2cc3c(n2)-c2c(oc(C(=O)N4CCOCC4)c2C)CC3)cc1	-1.7%	10.7%	nt	nt	nt	-2.9%
SMILES	GCN5L2 inh	VDR inh	Mito fusion yeast	PKM2 activator	PLK1 PBD inh	GLS inh
Cc1nc2c(-c3ccccc3)c(C)nn2c(C)c1CCC(=O)NCc1ccc(F)cc1	-5.4%	-13.2%	nt	nt	nt	-0.2%
Fc1ccc(/C=C2\CCCC3=C2Nc2ncnn2C3c2ccc(F)cc2)cc1 (stereo not given)	-11.8%	?	-4.7%	23.3%	23.8µM*	34.0%
CSc1nc(-c2ccc(Cl)cc2Cl)[nH]c(=O)c1C#N	0.6%	-23.9%	1.1%	0.7%	?	14.0%
Cc1ccc(N(C)C(=O)C2CCN(S(=O)(=O)c3c(C)noc3/C=C/c3c(C)cc(C)cc3C)CC2)cc1	-6.7%	-4.1%	nt	nt	nt	2.8%
CCN1CCN(c2cc(C)c3cc(NC(=O)/C=C/c4cccc(Cl)c4)ccc3n2)CC1	-8.3%	26.3%	nt	nt	nt	1.5%
CC(C)[C@H](NC(=O)[C@H](CCC(N)=O)NC(=O)CNC(=O)[C@@H]1CCCN1C(=O)[C@H](Cc1ccc(O)cc1)NC(=O)CN)C(=O)O	-3.2%	-6.9%	nt	nt	nt	nt
COCCCN(C(=O)CCSc1ccc(F)cc1)c1c(N)n(Cc2ccccc2)c(=O)[nH]c1=O	-2.9%	14.4%	-4.9%	nt	?	-0.5%
CCOC(=O)c1ccccc1NC(=O)c1cn(CC)c2nc(C)ccc2c1=O	2.7%	?	1.0%	-0.3%	26.7µM*	5.6%
CC(NCCC(Cc1ccccc1)c1ccco1)c1ccccc1 (stereo not given)	-23.6%	-17.4%	-1.5%	1.0%	29.9µM*	-2.1%
COc1ccccc1N1CCN(C(=O)C(CCSC)NS(=O)(=O)c2ccc3c(c2)oc(=O)n3C)CC1 (stereo not given)	-6.9%	2.2%	nt	nt	nt	0.6%
O=C(N/N=C/c1ccc(O)cc1)c1cc(C23CC4CC(CC(C4)C2)C3)[nH]n1	-3.1%	-8.3%	2.3%	7.8%	1.1%	1.1%
CC1=C(C#N)c2nc(N)c(C#N)c(C)c2/C1=C\c1ccc(OCC(=O)O)c(Cl)c1	?	-4.8%	-2.1%	20.8%	8.44µM*	77.5%
OC[C@@H]1CN(Cc2cccc(C(F)(F)F)c2)C[C@H](n2cnc3c(NC4CC4)ncnc32)O1	nt	nt	nt	nt	3.8%	2.9%
CCOC(=O)c1ccc(NC(=O)NCCc2cnc[nH]2)cc1	0.9%	18.7%	0.1%	6.3%	1.7%	0.3%
O=C(CSc1ccccn1)N1CCN(c2cccc(Cl)c2)CC1	-5.1%	?	4.8%	4.6%	11.9µM*	-5.1%
O=C(NCCN1CCN(c2ccccc2)CC1)C1CCN(S(=O)(=O)c2cccc3nonc23)CC1	1.78µM*	6.9%	2.0%	-13.6%	-3.5%	17.3%
O=[N+]([O-])c1ccccc1CN1CCN(c2ncccn2)CC1	-18.1%	-9.7%	4.5%	7.8%	?	-4.4%
O=c1cc(N2CCCCC2)c(-c2ccccc2)nn1Cc1c(Cl)cccc1Cl	?	-17.6%	3.0%	-3.6%	26.7µM*	35.1%
CC(NS(=O)(=O)c1cccc(Cl)c1F)[C@H](O)c1ccccc1 (stereo not given in full)	nt	nt	nt	nt	-0.6%	0.9%

Screening data (PubChem)
